# Data: PubChem BioAssay (NCI)
# The panel holds about 83,000 compounds, 20% with a hit somewhere; the sample as a whole holds those more often.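 Single-concentration screen, 48 h exposure, 96-well plates. Endpoint: percent growth. Below 10 = active.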 Unmarked numbers belong to inactive results. Active and inactive are the calls of the source.
# System: M14 melanoma
# Experiment: NCI-60 one-dose screen, 48 h (100 = growth as untreated, 0 = no growth, -100 = all killed)
# Conditions: 10 µM unless noted
row,Structure (SMILES),growth
1,COc1cc2cc(C(=O)N3C[C@@H](CCl)c4c3cc(OC(=O)N(CCC(=O)N3CCN(C)CC3)C3CCCCC3)c3ccccc43)[nH]c2c(OC)c1OC,-84.5% (active)
2,Clc1ccc(Nc2nnc(-c3c[nH]c4ccccc34)o2)cc1,80.9%
3,Cc1ccc(S(=O)(=O)N(CCn2ccnc2[N+](=O)[O-])CCn2ccnc2[N+](=O)[O-])cc1,97.6%
4,O=C(N/N=C/c1ccsc1)c1[nH]c2ccc(Br)cc2c1-c1ccccc1,-73.8% (active)
5,Cc1ccc2nc(NC(=O)Nc3cccc(Cl)c3)sc2c1,97.6%
6,N/C(=N\c1nc2ccc([N+](=O)[O-])cc2s1)NC(=O)Nc1ccccc1Cl,62.8%
7,COc1ccc(/C=C/C(=O)c2ccc(S(=O)(=O)NCCNc3nc(N(C)C)nc(N4CCOCC4)n3)cc2)cc1,92.1%
8,Nc1nnc(CS(=O)(=O)c2ccccc2)s1,97.3%
9,CS(=O)(=O)c1ccc(-n2nc(C(=O)NCc3ccccc3)cc2-c2ccc(Cl)cc2)cc1,93.9%
10,Cc1cccc(NCC(=O)N2CCN(c3ncnc4c3cnn4-c3ccccc3)CC2)c1,62.2%
11,CCCCCCCOc1ccc(S(=O)(=O)Nc2ccc(C)c(F)c2C(=O)O)cc1,96.4%
12,O=C(NNC(=O)c1ccc(OCc2nc3ccc(Cl)cc3[nH]2)cc1)Nc1ccc(Cl)c(C(F)(F)F)c1,79.2%
13,OC(c1ccccc1)(c1ccccc1)C1CCN(c2ccc3nnc(Cl)n3n2)CC1,39.2%
